Results taken from PubChem BioAssay (Tox21).
Records with an inconclusive call do not appear. A call without a number means that no potency is given here. The source made the active and inactive calls. Calls follow the shape of the dose curve; as a rule, active = well fitted activation curve with a large enough effect in the signal ratio in the repeat runs (not every such curve was filed as active); inconclusive = weak or mixed curves, or effect the other way; inactive = no such curve, though single readings can be large or run the other way; the % refers to the signal ratio.

Target: Glucocorticoid receptor (Homo sapiens) (UniProt P04150)
Experiment: qHTS assay to identify small molecule agonists of the glucocorticoid receptor (GR) signaling pathway (AID 720691)
Conditions: GR-bla HeLa, beta-lactamase reporter ratio, 18 h; series mostly up to 62.4 µM
Source text: U.S. Tox21 Program National Center for Advancing Translational Sciences [NCATS] NIH Chemical Genomics Center [NCGC] U.S. Environmental Protection Agency [EPA] National Institutes of Environmental Health Sciences [NIEHS] National Toxicology Program [NTP] U.S. Food and Drug Administration [FDA] Tox21 Assay Overview: The Glucocorticoid receptor (GR) is one of the members of the nuclear receptor family of ligand-dependent transcription factors. GR plays a critical role in carbohydrate, protein and lipid metabolisms and programmed cell death. CellSensor GR-bla HeLa cell line (Invitrogen) contains a beta-lactamase reporter gene under the control of the glucocorticoid response element stably integrated into HeLa cells, a cervical cancer cell line that expresses glucocorticoid receptor. The activation of the reporter gene under culture conditions can be detected by fluorescence intensity. This cell line has been used to screen the Tox21 10K compound library and to identify the compounds that activate the GR signaling.
Tox21 Assay Protocol Summary: The GR-bla HeLa cells were dispensed at 1500 cells/6 ul/well in 1536-well black wall/clear bottom plates using a Multidrop Combi (ThermoFisher Scientific, Waltham, MA) dispenser. After the assay plates were incubated at a 37 C/5% CO2 incubator for 4 hours, 23 nL of compounds dissolved in DMSO, positive controls or DMSO only was transferred to the assay plate by a pintool station (Kalypsys, San Diego, CA). The plates were incubated at 37 C for 18 hours. After 1 uL of LiveBLAzerTM B/G FRET substrate was added using a Flying Reagent Dispenser (Aurora Discovery, San Diego, CA), the plates were incubated at room temperature for 2 hours, and fluorescence intensity was measured by an Envision plate reader (PerkinElmer, Shelton, CT).
Potency is read from the fitted curve at half-maximal effect.

Sequence of Glucocorticoid receptor (Homo sapiens) (P04150 whole entry, looked up): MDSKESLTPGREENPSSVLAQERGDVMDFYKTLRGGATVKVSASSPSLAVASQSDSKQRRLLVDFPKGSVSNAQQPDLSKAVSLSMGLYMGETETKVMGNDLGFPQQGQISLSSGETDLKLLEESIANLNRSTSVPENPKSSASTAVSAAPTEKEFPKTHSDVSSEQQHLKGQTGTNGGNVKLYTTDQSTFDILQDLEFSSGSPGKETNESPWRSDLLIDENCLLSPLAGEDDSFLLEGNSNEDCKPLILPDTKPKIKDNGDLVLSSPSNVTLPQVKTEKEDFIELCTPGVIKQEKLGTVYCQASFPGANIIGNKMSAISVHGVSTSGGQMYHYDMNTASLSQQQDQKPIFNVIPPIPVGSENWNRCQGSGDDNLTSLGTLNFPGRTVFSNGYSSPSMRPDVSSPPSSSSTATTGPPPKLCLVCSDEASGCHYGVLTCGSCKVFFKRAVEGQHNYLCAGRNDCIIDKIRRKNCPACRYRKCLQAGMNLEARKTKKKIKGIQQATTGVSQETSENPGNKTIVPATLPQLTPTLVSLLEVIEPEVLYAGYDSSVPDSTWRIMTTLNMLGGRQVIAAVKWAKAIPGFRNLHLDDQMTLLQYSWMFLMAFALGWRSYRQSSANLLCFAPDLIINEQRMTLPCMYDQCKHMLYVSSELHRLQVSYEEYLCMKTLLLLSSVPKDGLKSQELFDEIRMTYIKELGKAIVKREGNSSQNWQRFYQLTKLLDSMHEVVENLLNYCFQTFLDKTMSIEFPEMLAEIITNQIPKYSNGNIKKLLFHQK

Compound	Potency
CC(=O)OCC(=O)[C@@]12OC(C)(C)O[C@@H]1C[C@H]1[C@@H]3C[C@H](F)C4=CC(=O)C=C[C@]4(C)[C@@]3(F)[C@@H](O)C[C@@]12C	6.4 nM (active)
NC(=O)N(O)[C@@H]1C=C[C@H](Oc2cccc(Oc3ccc(F)cc3)c2)C1	inactive
CC(C)C(=O)O	inactive
COC(=O)CC(=O)C(C)(C)C	inactive
CCCc1c(OCCCOc2ccc(OCC(=O)O)cc2)ccc(C(C)=O)c1O	inactive
Cc1nc2ccccn2c(=O)c1CCN1CCC(C(=O)c2ccc(F)cc2)CC1	inactive
COc1cc2c(N3CCN(C(=O)Nc4ccc(OC(C)C)cc4)CC3)ncnc2cc1OCCCN1CCCCC1	inactive
CCC(C)(O)CCC=C(C)C (stereo not given)	inactive
COc1ccc(CCC(=O)c2c(O)cc(O[C@@H]3O[C@H](CO)[C@@H](O)[C@H](O)[C@H]3O[C@@H]3O[C@@H](C)[C@H](O)[C@@H](O)[C@H]3O)cc2O)cc1O	inactive
Cc1nc2ccccc2s1	inactive
CN1C(=O)CC(C)(c2ccccc2)C1=O (stereo not given)	inactive
OCC1CC=CCC1 (stereo not given)	inactive
CCNC(=O)N1CCN(CCCC(c2ccc(F)cc2)c2ccc(F)cc2)CC1	inactive
Oc1ccc(Nc2ccccc2)cc1	inactive
CCCC(=O)O[C@]1(C(=O)COC(=O)CC)CC[C@H]2[C@@H]3CCC4=CC(=O)CC[C@]4(C)[C@H]3[C@@H](O)C[C@@]21C	301 nM (active)
O=S(=O)(c1ccccc1)c1ccc(Cl)cc1	inactive
Cc1cc(C(=C2C=CC(=Nc3ccc(S(=O)(=O)O)cc3S(=O)(=O)O)C=C2)c2ccc(Nc3ccc(S(=O)(=O)O)cc3)cc2)ccc1N	inactive
CCCCOC(=O)CCS	inactive
COCCOC	inactive
CC(=O)Nc1ccc(N)cc1	inactive

Compound	Potency
CNCCCC1c2ccccc2C=Cc2ccccc21	inactive
CCCCC1C(=O)N(c2ccccc2)N(c2ccc(O)cc2)C1=O (stereo not given)	inactive
CNC(=S)NC	inactive
Nc1nccs1	inactive
O=C1OCCN1/N=C/c1ccc([N+](=O)[O-])o1	inactive
O=C(O)c1ccc(CO)o1	inactive
CCCCCCCC/C=C\CCCCCCCC(=O)OC	inactive
NCC1CCCC(CN)C1 (stereo not given)	inactive
O=C(CCCCCCCCC#CI)Oc1ccccc1	inactive
O=C(O)c1snc(Cl)c1Cl	inactive
O=C(N[C@@H](c1ccccc1)[C@@H]1CCCCN1)c1cccc(C(F)(F)F)c1Cl	inactive
CC(C)CCCCCOC(=O)CCCCC(=O)OCCCCCC(C)C	inactive
Cc1cc(O)c2c(O)c3c(O)cccc3cc2c1	inactive
ON(Cc1ccccc1)Cc1ccccc1	inactive
CCOC(=O)CC(=O)C(=O)OCC	inactive
CN(C(=O)C(Cl)Cl)c1ccc(OC(=O)c2ccco2)cc1	inactive
CCOC(=O)c1ccccc1C	inactive
O=C(O)C(Cc1cc(I)c(O)c(I)c1)c1ccccc1 (stereo not given)	inactive
O=C(C(=O)c1ccccc1)c1ccccc1	inactive
CC1=CC(O)CC(C)(C)C1 (stereo not given)	inactive
